Assay outcomes from PubChem BioAssay.
DAX1 inh-1 = DAX1 (NR0B1) inhibitors, primary screen, cell-based, HEK293, Gal4-DAX1, luciferase luminescence | HEK293 Gal4-DAX1 luciferase reporter | inhibition, % at 6.75 µM | actives 0.99% (n = 340,000) | AID 504766, 2011;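 active = inhibition above the mean over all tested compounds plus 3 SD, cut at about 4.2% in these data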;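 note: 0% = DAX1-transfected cells with DMSO and 100% = empty-vector control cells with DMSO; inhibition shows as a rise in luminescence from relieved DAX1 repression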
Target sequence (P51843 207-470 limits assumed): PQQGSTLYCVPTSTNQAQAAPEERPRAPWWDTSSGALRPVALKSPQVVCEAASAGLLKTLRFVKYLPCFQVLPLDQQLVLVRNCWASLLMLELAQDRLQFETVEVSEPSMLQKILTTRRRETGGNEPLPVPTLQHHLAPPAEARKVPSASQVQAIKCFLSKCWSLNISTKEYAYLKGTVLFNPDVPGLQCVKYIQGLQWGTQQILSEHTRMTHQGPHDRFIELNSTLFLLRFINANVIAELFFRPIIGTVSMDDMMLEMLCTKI
ssDAF12 agonist = S. stercoralis DAF-12 nuclear receptor activators, primary screen, cell-based, luminescence, HEK293, GRIP1 co-expression, lit1-tk-luc; Nuclear hormone receptor DAF-12 (Strongyloides stercoralis); HEK293 ssDAF-12/GRIP1 lit1-tk-luc reporter; % of 3 µM dafachronic acid response; activation, % at 6.8 µM; actives 1% (n = 370,000); AID 652126, 2013;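 active = activation above the mean over all tested compounds plus 3 SD, cut at about 0.9% in these data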;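 note: 0% = DMSO-only wells and 100% = 3 µM delta7-dafachronic acid wells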
SMARCA2 act = SMARCA2 (BRM) function activators, primary screen, cell-based, luminescence, high throughput | actives 1% (n = 370,000) | MG213 cells, MMTV-luciferase reporter, dexamethasone, overnight | activation, % at 9.1 µM | AID 652017, 2013; in the data active = activation above about 7.8%;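 note: 0% = vehicle wells and 100% = reference activator wells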
hgDAF12 agonist = H. glycines DAF-12 receptor agonists, primary screen, cell-based, luminescence, HEK293, GAL4 fusion, UAS-luciferase. Nuclear hormone receptor DAF-12 (Heterodera glycines), GAL4 fusion. HEK293 GAL4-hgDAF12 UAS-luciferase reporter, agonist luminescence; normalized to butyrate control. activation, % at 6.8 µM. actives 1.8% (n = 370,000). AID 687014, 2013;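 active = activation above a cutoff set at the mean of all screened compounds plus 3 SD, cut at about 10% in these data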;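 note: 0% = DMSO wells and 100% = sodium butyrate wells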
DAX1 inh-2 = DAX1 (NR0B1) inhibitors on StAR promoter, primary screen, cell-based, luminescence, SF-1 (NR5A1), full-length DAX-1; HEK293T StAR-luciferase reporter, SF-1/DAX-1 repression relief; inhibition, % at 6.8 µM; actives 1.1% (n = 370,000); AID 652010, 2013;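 active = inhibition above the mean over all tested compounds plus 3 SD, cut at about 3.6% in these data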;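 note: 0% = DAX-1 cells with DMSO and 100% = cells lacking DAX-1 with DMSO; higher inhibition means more luminescence from relief of DAX-1 repression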
hcDAF-12 act = H. contortus DAF-12 nuclear receptor activators, primary screen, cell-based, luminescence, HEK293, lit1-tk-luc reporter. HEK293 hcDAF-12 lit1-tk-luc reporter; 0% DMSO, 100% Δ7-dafachronic acid. activation, % at 6.8 µM. actives 1.4% (n = 370,000);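 active = activation above the mean of all tested compounds plus 3 SD, cut at about 5.5% in these data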;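 note: 100% = response to 3 µM Δ7-dafachronic acid high control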
SMARCA2 act conf = SMARCA2 (BRM) function activators, confirmation, cell-based, luminescence, triplicate. AID 652260, 2013. activation, % at 9.1 µM. actives 30% (n = 3,500). MG213 cells, MMTV-luciferase with dexamethasone, overnight; MG213 cells expressing E1A, Rb sequestered; DMSO wells 0%, reference activator 100%. shares compounds with SMARCA2 act;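 active = activation above its plate's cutoff, the mean activation of tested wells plus 3 SD, cut at about 7.9% in these data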
GAL4-VP16 Luc = GAL4-VP16 luciferase reporter activation, counter-screen for SMARCA2 (BRM) activator project, cell-based, pG5luc, luminescence, high throughput; shares compounds with SMARCA2 act; HEK293 GAL4-VP16 pG5luc reporter; scaled: DMSO wells 0%, SAHA wells 100%; activation, % at 9.1 µM; actives 41% (n = 3,500);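 active = activation above the solvent-only control well mean plus 3 SD, averaged across control plates, cut at about 5.2% in these data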
Starred values were filed as active, the others as inactive; · = not tested or not shown. Most compounds without a hit are left out; they make up all but 4.8% or so of the library.

SMILES | DAX1 inh-1 | ssDAF12 agonist | SMARCA2 act | hgDAF12 agonist | DAX1 inh-2 | hcDAF-12 act | SMARCA2 act conf | GAL4-VP16 Luc
COc1ccc(OC)c(/C=N/NC(=O)C(=O)N2CCCC2)c1 | -1 | -2 | -1 | 0 | -2 | 0 | · | ·
O=C(Nc1nc(-c2cc3ccccc3oc2=O)cs1)c1ccco1 | 2 | -2 | 17* | 5 | 2 | 1 | -1 | 2
CS(=O)(=O)Nc1ccc(C2=NN(S(C)(=O)=O)C(c3ccc4c(c3)OCO4)C2)cc1 (stereo unspecified) | 2 | -1 | 10* | 11* | 3 | 1 | 16* | 6.6*
Nc1c2c(nc3ccccc13)CCCC2O (stereo unspecified) | 1 | -1 | -1 | 0 | -1 | -1 | · | ·
Cn1c(-c2ccccc2)c(/C=N/NC(=O)c2cccnc2)c2ccccc21 | 3 | -1 | 12* | 6 | 2 | 0 | 6 | 2
NC(=O)c1ccc(-c2ccc(N3C(c4ccsc4)=Cc4ccc(F)cc4C3CC(=O)c3ccco3)cc2)cc1 (stereo unspecified) | · | 0 | -8 | -3 | -3 | -1 | · | ·
CN1CC(=O)N(C)c2ncn(Cc3ccccc3)c2C1=O | 1 | -2 | -1 | 0 | 0 | -2 | · | ·
Cc1nn(S(=O)(=O)c2ccccc2)c(C)c1Sc1ccc([N+](=O)[O-])cc1 | -1 | -2 | -3 | -2 | -2 | -3 | · | ·
Cc1nc2cc3nc(C)sc3cc2s1 | 0 | -1 | 9.0* | 2 | 2 | 1 | 8.7* | 6.7*
Cc1cccc2nc(=S)n(C(=O)c3ccco3)n12 | 4.6* | 0 | 8.6* | 13* | 3 | 3 | 7 | 14*
Cn1cccc1/C=N/NC(=O)c1cccnc1 | 0 | -1 | 8.3* | 2 | 0 | 1 | 1 | 1
Cc1ccc(O)c(NC(=O)C2CCCN2C(=O)OCc2ccccc2)c1 (stereo unspecified) | 0 | -1 | 9.6* | -2 | 0 | 3 | -1 | 1
O=C(NCCCN1CCCC1)c1ccc(CS(=O)(=O)c2ccc(Br)cc2)o1 | 0 | -2 | 9.5* | -2 | 1 | 2 | -1 | 1
COc1ccccc1-c1nnc(Nc2nc3c(OC)cccc3s2)o1 | -3 | -1 | 15* | -7 | -3 | -2 | 6 | 24*
Oc1cccc(/C=N/N=C/c2cccc(O)c2O)c1O | -1 | 0 | 12* | 1 | 1 | 1 | 13* | 7.4*
O=C(Cn1sc2ccccc2c1=O)Nc1ccccc1 | 0 | -1 | 12* | 3 | 1 | 1 | 6 | 0
CC(=O)Nc1cccc(NC(=O)C2CC(=O)N(c3ccc(C)cc3)C2)c1 (stereo unspecified) | 1 | -2 | 9.5* | 0 | -1 | 0 | 3 | 0
CC(C)c1cc(C(=O)NCc2ccco2)no1 | 0 | -1 | 9.0* | 6 | 2 | 0 | 8 | 7.3*
COc1ccc(C)cc1NC(=O)c1ccc2c(=O)n3c(nc2c1)CCCCC3 | 1 | -1 | 1 | -1 | 0 | -2 | · | ·
O=C(CSc1nnc(-c2ccco2)n1-c1ccc(Cl)cc1)Nc1cccc2ccccc12 | · | -1 | -7 | -3 | 0 | -1 | · | ·
Cc1ccc(NS(=O)(=O)c2c(C)nc3sccn3c2=O)cc1C | 1 | -2 | 9.6* | 2 | 0 | 0 | -3 | -1
Cc1ccc(NC(=O)Cc2noc3ccccc23)nc1 | -1 | -1 | 9.3* | 4 | 1 | -1 | 7 | 3
O=C(O)/C=C/C(=O)N1CCN(c2ccccc2F)CC1 | 0 | -1 | -2 | 0 | 0 | -2 | · | ·
CNc1cncc(-c2ccc(F)cc2F)n1 | · | -1 | 10* | 4 | 1 | -1 | 0 | 1
CCOC(=O)CSc1n[nH]c(-c2ccco2)n1 | 3 | -1 | 9.4* | 2 | 0 | -1 | -5 | 2
SMILES | DAX1 inh-1 | ssDAF12 agonist | SMARCA2 act | hgDAF12 agonist | DAX1 inh-2 | hcDAF-12 act | SMARCA2 act conf | GAL4-VP16 Luc
COC(=O)c1ccc2c(c1)nc(C)n2CCO | 1 | -1 | 0 | 5 | -1 | -1 | · | ·
CCOc1ccc(C(=O)/C=C/Nc2ccc(S(=O)(=O)N=C(N)N)cc2)cc1 | 0 | 0 | 8.1* | 6 | 1 | 1 | -1 | 1
O=C(Nc1ccc(-c2nc3ccccc3[nH]2)cc1)C1CCCN(Cc2ccn[nH]2)C1 (stereo unspecified) | 1 | -1 | 18* | 6 | 2 | 2 | 7 | 5
Cc1ccc(SCCNC(=S)Nc2ccccc2)cc1 | 0 | -1 | 8.8* | -2 | -1 | -1 | -5 | 0
CN1CCN(c2ccc(CNC(=O)C3Cc4c(-c5ccccc5Oc5ccccc5)ccnc4O3)cc2)CC1 (stereo unspecified) | · | -1 | 0 | -4 | 0 | -1 | · | ·
Cc1ccc(C(=O)CSc2nc3ccccc3c(=O)[nH]2)cc1 | 1 | 0 | 9.6* | 0 | 0 | 1 | -1 | 2
CCCN1CCN(C(=S)NCc2ccc(Cl)cc2)CC1 | 2 | -1 | -1 | 5 | 2 | 0 | · | ·
Cc1cc(C)n2ncc(C(=O)NCc3ccc(Cl)cc3)c2n1 | 1 | -2 | 3 | -4 | -1 | -2 | · | ·
O=C(/C=C/c1ccc2c(c1)OCO2)c1ccc(F)cc1 | 1 | -1 | 2 | 5 | 0 | 1 | · | ·
CCCn1nc(NS(=O)(=O)c2cccc3nonc23)c2cc3ccccc3nc21 | 0 | 0 | -2 | 0 | 0 | 4 | · | ·
COc1ccc(N(CC(=O)NCc2ccncc2)S(=O)(=O)c2ccc(C)c([N+](=O)[O-])c2)cc1 | 0 | -2 | 2 | -3 | 1 | -1 | · | ·
